# Assay results from PubChem BioAssay.
# Values joined by “and” are separate entries in the source; they are usually repeats but may differ in a detail not shown here. Equal values may be shown once. Some compounds were tested as several samples or in several runs, with calls that do not always agree. Active and inactive are the calls of the source.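 How the source made its calls, unless noted: active means thallium flux through the channel raised or lowered by more than 3 SD from vehicle-only wells, actives on both sides; inactive means the rest.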
# Legend:
# [1] = tested on: Hepatitis C virus NS3 helicase; experiment: blockers of NS3h binding to DNA – biochemical, fluorescence polarization, NIH Clinical Collection, primary screen (AID 743270; call rule not given here); conditions: NS3 helicase binding to Cy5-dT15 DNA, stronger effect = higher value, concentration not given here
# [2] = biological target: Single-stranded DNA-binding protein (Escherichia coli (strain K12)) (UniProt P0AGE0); experiment: SSB-ssDNA binding inhibitors – biochemical, fluorescence polarization, NIH Clinical Collection, counter-screen for HCV NS3 helicase inhibitor project (AID 743271; in the data active means inhibition above about 28%); conditions: E. coli SSB-DNA binding, stronger effect = higher value, concentration not given here
# [3] = compounds distorting NS3 helicase fluorescence signal – biochemical, NIH Clinical Collection, artefact control for HCV NS3 helicase inhibitor project (AID 743272; call rule not given here;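 further: HCV NS3 helicase with a Cy5 labelled single stranded DNA probe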); conditions: fluorescence interference counterscreen, HCV NS3 helicase assay; stronger effect = lower value
# [4] = Wnt pathway potentiators raising nuclear beta-catenin – imaging, WNT3A-conditioned medium, mouse C2C12, NPC library, primary screen (AID 1117326; in the data active means nuclear beta-catenin stimulation mostly above about 4.2%, no sharp cut-off; inactive means mostly below about 10%); conditions: stronger effect = higher value
# [5] = stimulators of insulin release from INS-1E, primary screen, cell-based, 5 mM glucose, NPC library (AID 1117329;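 active means compound raises insulin release from rat beta cells at 5 mM glucose, no numeric limit stated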); conditions: rat INS-1E insulin secretion, at 10 µM, stronger effect = higher value
# [6] = growth inhibition of GSK3B-pretreated HCT116 cells – cell-based, CellTiter-Glo, 0.2 to 20 µM (AID 1117336;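 active means compounds lowering colon cancer cell viability after pretreatment blocking the GSK3B kinase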); conditions: HCT116 viability after GSK3B inhibitor, at 20 µM, stronger effect = higher value
# [7] = inhibition of endothelial tube formation, primary screen, imaging, VEGF stimulated, CD31 staining, tube area, NPC library (AID 1117340;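 active means compound that reduces growth-factor-driven endothelial tube area in a mixed cell culture, no cutoff stated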); conditions: VEGF-stimulated ADSC/ECFC co-culture, at 10 µM, stronger effect = higher value
# [8] = GLP1 release stimulators, primary, NCI-H716, NPC library (AID 1117341;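 active means compound raises GLP1 secretion from the human gut endocrine cells, with no numeric limit stated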); conditions: NCI-H716 cells, at 10 µM, stronger effect = higher value
# [9] = HCT116 colon cancer cell growth inhibition, primary screen, CellTiter-Glo luminescence, NPC library (AID 1117342;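 active means compounds that lower survival of HCT116 colon cancer cells in the luminescence readout, no numeric limit stated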); conditions: at 20 µM (top of the series)
# [10] = reduced SW480 viability measured with CellTiter-Glo, NPC library, primary (AID 1117343;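 active means compounds that lower viability of the colon cancer cells in the luminescence readout, with no numeric limit stated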); conditions: CellTiter-Glo luminescence; at 20 µM (top of the series)
# [11] = NPC library primary testing for decreased DLD-1 cell viability via CellTiter-Glo (AID 1117346;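 active means compounds that lower survival of DLD-1 colon cancer cells in the luminescence readout, no cutoff given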); conditions: DLD-1 viability, CellTiter-Glo luminescence; at 20 µM (top of the series)
# [12] = biological target: 6-phosphogluconate dehydrogenase, decarboxylating (Homo sapiens) (UniProt P52209); experiment: inhibition of human phosphogluconate dehydrogenase – biochemical, recombinant enzyme, NADPH absorbance, primary screen (AID 1159550;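 active means at least 20% inhibition of 6-phosphogluconate dehydrogenase activity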); conditions: recombinant 6PGD, NADPH absorbance 341 nm; at 10 µM; stronger effect = higher value
# [13] = viability loss with induced miR-34 in A549 – imaging, A549 dox-inducible miR-34, nuclei and caspase counts, primary screen (AID 1347080;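 active means compounds whose cell count with miR-34 switched on is under 0.7 times the count with it off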); conditions: A549 miR-34 inducible, Hoechst nuclei count, 48 h
# [14] = MELAS cybrid and Rieske KO viability enhancers – cell-based, MELAS cybrids, Rieske KO mouse fibroblasts, CellTiter-Glo, primary screen (AID 1508586;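 active means mean z-score across replicates of 1.96 or higher in either the MELAS or the Rieske mutant cell line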;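 further: z relative to plate mean and SD of compound and empty wells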); conditions: low glucose
# [15] = biological target: NAD(+) hydrolase SARM1 (Homo sapiens) (UniProt Q6SZW1); experiment: blocking NAD cleavage by SARM1 SAM-TIR – cell lysate, NAD-Glo luminescence (AID 1508614;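 active means compound whose remaining NAD level is above about 45 nM, limit read from the data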); conditions: SAM-TIR HEK293T lysate NADase, at 1 µM, stronger effect = higher value
# [16] = biological target: Mitogen-activated protein kinase 7 (Homo sapiens) (UniProt Q13164); experiment: Gal4-ERK5 driven luciferase induction – cell-based, HTS, primary screen (AID 1508626;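 active means luciferase signal above three times the same-plate solvent-only control wells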;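 further: luciferase driven by Gal4-ERK5 fusion binding five Gal4 sites before minimal TATA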); conditions: HeLa Gal4-ERK5 transactivation, 18 h, at 5 µM, stronger effect = higher value
# [17] = tested on: F380Y; experiment: BK channel mutant inhibitors and activators – cell-based, U2OS BacMam, thallium flux, beta subunits, selectivity assay, profiling panel (AID 1259406); conditions: U2OS BacMam BK variants, at 30 µM;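 further: initial slope of Thallos dye fluorescence rise after thallium is added; log ratio against the mean of 0.3% DMSO vehicle wells on the same plate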
# [18] = tested on: F380Y/beta2Delta; experiment: as above; conditions: U2OS BacMam BK variants, at 30 µM
# [19] = biological target: Calcium-activated potassium channel subunit alpha-1 (Homo sapiens) + Leucine-rich repeat-containing protein 26 (Homo sapiens) (UniProt Q12791+Q2I0M4); experiment: as above; conditions: U2OS BacMam BK variants, F380Y/Slo1WT/gamma1, at 30 µM
# [20] = EMT-state selective cytotoxicity in co-culture – imaging, PC-3E GFP, TEM4-18 mCherry, primary screen (AID 1345086;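 active means compounds killing one labelled cell type while sparing the other, by normalised counts and ratio limits, not self-fluorescent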;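 further: cells exposed to compound for 72 h before imaging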;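 on red/green cell ratio (normalised): normalised mesenchymal count divided by normalised epithelial count so high means epithelial killing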); conditions: PC-3E GFP / TEM4-18 mCherry co-culture, imaging cell counts, at 1 µM
# [21] = stronger effect = lower value, cell number ratio, induced over uninduced
# [22] = measured here: relative caspase fold change +Dox/-Dox
# [23] = measured here: total cells with miR-34 induction, stronger effect = lower value
# [24] = measured here: total cells without miR-34 induction
# [25] = MELAS cybrid survival, CellTiter-Glo 48 h, stronger effect = higher value
# [26] = Rieske KO mouse fibroblast survival, CellTiter-Glo 72 h
# 6-phosphogluconate dehydrogenase, decarboxylating (Homo sapiens), sequence (P52209 whole entry, looked up): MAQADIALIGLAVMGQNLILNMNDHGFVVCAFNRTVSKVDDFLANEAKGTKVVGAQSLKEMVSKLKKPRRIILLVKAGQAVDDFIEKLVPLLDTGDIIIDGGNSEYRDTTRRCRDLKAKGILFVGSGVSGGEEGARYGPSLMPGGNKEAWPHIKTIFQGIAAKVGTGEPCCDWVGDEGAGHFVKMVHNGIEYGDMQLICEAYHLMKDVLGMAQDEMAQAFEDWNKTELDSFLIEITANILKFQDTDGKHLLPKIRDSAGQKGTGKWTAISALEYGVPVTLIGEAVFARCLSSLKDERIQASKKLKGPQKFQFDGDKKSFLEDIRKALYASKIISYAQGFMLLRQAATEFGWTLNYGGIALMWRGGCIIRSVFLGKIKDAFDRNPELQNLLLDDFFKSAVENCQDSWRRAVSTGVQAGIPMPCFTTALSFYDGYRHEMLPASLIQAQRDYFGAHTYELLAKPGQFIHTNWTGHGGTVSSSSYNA
# Mitogen-activated protein kinase 7 (Homo sapiens), sequence (Q13164 whole entry, looked up, the tested form may be a part): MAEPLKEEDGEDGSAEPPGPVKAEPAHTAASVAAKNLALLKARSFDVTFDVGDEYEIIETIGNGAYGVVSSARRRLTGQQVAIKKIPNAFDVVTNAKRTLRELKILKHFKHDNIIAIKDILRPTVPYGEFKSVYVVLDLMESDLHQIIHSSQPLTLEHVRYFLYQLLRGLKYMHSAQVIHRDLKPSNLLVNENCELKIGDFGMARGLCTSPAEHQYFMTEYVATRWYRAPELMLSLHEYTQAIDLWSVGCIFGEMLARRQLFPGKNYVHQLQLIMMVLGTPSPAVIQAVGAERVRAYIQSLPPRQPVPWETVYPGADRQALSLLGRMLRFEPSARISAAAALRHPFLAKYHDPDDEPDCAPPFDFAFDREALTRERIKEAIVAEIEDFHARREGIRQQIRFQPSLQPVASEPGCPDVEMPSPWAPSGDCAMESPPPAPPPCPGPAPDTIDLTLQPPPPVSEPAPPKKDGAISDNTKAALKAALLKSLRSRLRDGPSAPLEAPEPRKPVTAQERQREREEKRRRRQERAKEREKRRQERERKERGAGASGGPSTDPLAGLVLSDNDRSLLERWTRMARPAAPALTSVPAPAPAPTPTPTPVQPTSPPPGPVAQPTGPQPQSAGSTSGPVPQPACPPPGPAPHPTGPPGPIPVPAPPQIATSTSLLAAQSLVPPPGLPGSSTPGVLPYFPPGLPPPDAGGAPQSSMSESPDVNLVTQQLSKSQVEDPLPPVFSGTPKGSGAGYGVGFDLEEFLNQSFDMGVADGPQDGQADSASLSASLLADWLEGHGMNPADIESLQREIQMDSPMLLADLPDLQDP
# NAD(+) hydrolase SARM1 (Homo sapiens), sequence (Q6SZW1 whole entry, looked up, the tested form may be a part): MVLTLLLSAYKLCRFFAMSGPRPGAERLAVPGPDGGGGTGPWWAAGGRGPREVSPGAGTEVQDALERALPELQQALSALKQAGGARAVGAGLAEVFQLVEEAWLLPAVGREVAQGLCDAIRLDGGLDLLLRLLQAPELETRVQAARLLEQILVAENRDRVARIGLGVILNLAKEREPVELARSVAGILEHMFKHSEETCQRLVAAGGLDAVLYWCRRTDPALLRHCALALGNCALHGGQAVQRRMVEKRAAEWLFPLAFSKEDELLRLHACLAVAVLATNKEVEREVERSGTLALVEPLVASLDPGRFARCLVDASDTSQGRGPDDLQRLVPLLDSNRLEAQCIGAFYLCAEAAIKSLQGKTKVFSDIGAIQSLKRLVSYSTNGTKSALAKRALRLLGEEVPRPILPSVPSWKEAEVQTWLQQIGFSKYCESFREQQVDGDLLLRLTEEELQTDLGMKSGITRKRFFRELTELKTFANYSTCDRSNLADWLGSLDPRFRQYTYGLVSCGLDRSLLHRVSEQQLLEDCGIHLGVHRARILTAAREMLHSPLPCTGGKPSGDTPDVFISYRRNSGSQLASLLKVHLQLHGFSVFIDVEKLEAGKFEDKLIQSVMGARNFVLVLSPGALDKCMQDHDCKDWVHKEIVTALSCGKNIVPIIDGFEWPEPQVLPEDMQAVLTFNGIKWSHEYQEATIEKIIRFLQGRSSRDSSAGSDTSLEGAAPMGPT
# Calcium-activated potassium channel subunit alpha-1 (Homo sapiens) + Leucine-rich repeat-containing protein 26 (Homo sapiens), sequence (Q2I0M4 whole entry, looked up, one chain of several): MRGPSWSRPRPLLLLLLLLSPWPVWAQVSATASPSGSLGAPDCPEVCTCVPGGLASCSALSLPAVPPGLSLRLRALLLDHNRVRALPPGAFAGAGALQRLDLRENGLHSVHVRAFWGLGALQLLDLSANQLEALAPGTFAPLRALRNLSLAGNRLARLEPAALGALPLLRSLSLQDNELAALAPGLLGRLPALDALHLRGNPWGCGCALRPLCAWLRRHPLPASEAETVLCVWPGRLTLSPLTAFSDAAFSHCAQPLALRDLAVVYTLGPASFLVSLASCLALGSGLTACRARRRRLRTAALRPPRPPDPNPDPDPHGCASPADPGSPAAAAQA
smiles,measurement,setting,value
CC1(C)O[C@@H]2C[C@H]3[C@@H]4C[C@H](F)C5=CC(=O)C=C[C@]5(C)[C@H]4[C@@H](O)C[C@]3(C)[C@]2(C(=O)CO)O1,inhibition,[1],-0.45% (inactive)
same,inhibition,[2],-1.24% (inactive)
same,fluorescence ratio,[3],0.99 (inactive)
same,nuclear beta-catenin stimulation,[4]; at 10 µM,-0.2% (inactive)
same,nuclear beta-catenin stimulation,"[4]; stimulation, at 2 µM",1.6%
same,insulin secretion stimulation,[5],1.6% (inactive)
same,viability decrease,[6],-31.1% (inactive)
same,tube area decrease,[7],-14.6% (inactive)
same,GLP1 secretion stimulation,[8],-0.5% (inactive)
same,inhibition of viability,[9],-1.83% (inactive)
same,viability decrease (inhibition),[10],15% (inactive)
same,viability decrease (inhibition),[11],-3.1% (inactive)
same,inhibition,[12],-16.5% (inactive)
same,fold change,[13]; [21],1 (inactive) and 0.779 (inactive)
same,fold change,[13]; [22],1.38 and 0.877
same,cell count,[13]; [23],7820 and 5180
same,cell count,[13]; [24],7800 and 6650
same,z-score,[14]; [25],-0.397 (inactive)
same,z-score,[14]; [26],0.665
same,remaining NAD,[15],10 nM (inactive)
same,luciferase signal,[16],344 AU (active)
same,log fold change Tl+ flux,[17],0.00732 (inactive)
same,log fold change Tl+ flux,[18],-0.0212 (inactive)
same,log fold change Tl+ flux,[19],-0.0123 (inactive)
Cc1c(OCC(F)(F)F)ccnc1CS(=O)c1nc2ccccc2[nH]1 (stereo not drawn),inhibition,[1],1.53% (inactive)
same,inhibition,[2],1.18% (inactive)
same,fluorescence ratio,[3],0.94 (inactive)
same,nuclear beta-catenin stimulation,[4]; at 10 µM,5.4% (inactive)
same,nuclear beta-catenin stimulation,"[4]; stimulation, at 2 µM",2.1%
same,insulin secretion stimulation,[5],0.9% (inactive)
same,viability decrease,[6],27.8% (inactive)
same,tube area decrease,[7],32.8% (inactive)
same,GLP1 secretion stimulation,[8],-1.8% (inactive)
same,inhibition of viability,[9],54.6% (active)
same,viability decrease (inhibition),[10],13.2% (inactive)
same,viability decrease (inhibition),[11],-8.8% (inactive)
same,inhibition,[12],-1.09% (inactive)
same,red/green cell ratio (normalised),"[20]; actives lie on both sides, counts scaled to control wells, 1 = unselective",1.36 (inactive) and 1.09 (inactive)
same,normalised cell number,[20]; measured here: epithelial PC-3E GFP cell survival,0.7 and 1.26
same,normalised cell number,[20]; measured here: mesenchymal TEM4-18 mCherry cell survival,0.95 and 1.36
same,z-score,[14]; [25],-0.355 (inactive) and 2.16 (active)
same,z-score,[14]; [26],0.886 and 0.276
same,remaining NAD,[15],10 nM (inactive)
same,luciferase signal,[16],60 AU (inactive)
CC(=O)S[C@@H]1CC2=CC(=O)CC[C@]2(C)[C@H]2CC[C@@]3(C)[C@@H](CC[C@@]34CCC(=O)O4)[C@H]12,inhibition,[1],-3.18% (inactive)
same,inhibition,[2],-0.48% (inactive)
same,fluorescence ratio,[3],0.9 (inactive)
same,nuclear beta-catenin stimulation,[4]; at 10 µM,4.4% (inactive)
same,nuclear beta-catenin stimulation,"[4]; stimulation, at 2 µM",2.4%
same,insulin secretion stimulation,[5],-2% (inactive)
same,viability decrease,[6],-2% (inactive)
same,tube area decrease,[7],17% (inactive)
same,GLP1 secretion stimulation,[8],2.4% (inactive)
same,inhibition of viability,[9],28.7% (inactive)
same,viability decrease (inhibition),[10],41.7% (inactive)
same,viability decrease (inhibition),[11],26.4% (inactive)
same,inhibition,[12],14.1% (inactive)
same,fold change,[13]; [21],0.941 (inactive) and 0.878 (inactive) and 0.848 (inactive)
same,fold change,[13]; [22],1.96 and 1.1 and 1.66
same,cell count,[13]; [23],8520 and 7420 and 8230
same,cell count,[13]; [24],9050 and 8450 and 9710
same,z-score,[14]; [25],0.887 (inactive) and 0.469 (inactive)
same,z-score,[14]; [26],0.325 and -0.236
same,remaining NAD,[15],10 nM (inactive)
same,luciferase signal,[16],56 AU (inactive)
same,log fold change Tl+ flux,[17],-0.00371 (inactive)
same,log fold change Tl+ flux,[18],-0.0301 (inactive)
same,log fold change Tl+ flux,[19],0.0238 (inactive)
